Source: PubChem BioAssay (EPA / NIEHS)
Records with an inconclusive call do not appear. Activity calls are given as the source filed them. Rule for the calls, unless noted: active = hit-call score of the fitted dose curve at least 0.9, where 1 is the maximum; inactive = score below 0.9.

Experiments:
[1] = ATG_PXRE_CIS: Attagene CIS-FACTORIAL HepG2 Assay for human Pregnane X Receptor Element (PXRE) (AID 2282957); details: HepG2 Attagene CIS-FACTORIAL PXRE reporter, mRNA; actives raise or lower the signal
In short: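 Fluorescent capillary electrophoresis of amplified reporter cDNA gave the signal, collected 24 h after dosing HepG2 cells that held transfected cis-element reporter constructs.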

[2] = ATG_RORE_CIS: Attagene CIS-FACTORIAL HepG2 Assay for human RAR-related Orphan Receptor Element (RORE) (AID 2282959); details: HepG2 Attagene cis-factorial RORE reporter, mRNA; actives raise or lower the signal
In short: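 Transiently transfected HepG2 reporter cells were treated 24 h. Reporter transcripts were detected by RT-PCR and capillary electrophoresis, with bidirectional fitting against DMSO.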

[3] = ATG_Sox_CIS: Attagene CIS-FACTORIAL HepG2 Assay for human SRY-box transcription factor (SOX) (AID 2282960); details: HepG2 Attagene cis-factorial SOX reporter, mRNA; actives raise or lower the signal
In short: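 Gain- or loss-of-signal endpoint, fitted bidirectionally with DMSO as negative control. Based on reporter mRNA from transfected HepG2 cells harvested 24 h post-treatment and quantified via RT-PCR and capillary electrophoresis.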

[4] = molecular target: Transcription factor Sp1 (Homo sapiens) (UniProt P08047); experiment: ATG_Sp1_CIS: Attagene CIS-FACTORIAL HepG2 Assay for human Specificity Protein 1 (Sp1) (AID 2282961); details: HepG2 Sp1 cis-reporter transcription, actives raise or lower the signal
Transcription factor Sp1 (Homo sapiens), sequence (P08047 whole entry, looked up, the tested form may be a part): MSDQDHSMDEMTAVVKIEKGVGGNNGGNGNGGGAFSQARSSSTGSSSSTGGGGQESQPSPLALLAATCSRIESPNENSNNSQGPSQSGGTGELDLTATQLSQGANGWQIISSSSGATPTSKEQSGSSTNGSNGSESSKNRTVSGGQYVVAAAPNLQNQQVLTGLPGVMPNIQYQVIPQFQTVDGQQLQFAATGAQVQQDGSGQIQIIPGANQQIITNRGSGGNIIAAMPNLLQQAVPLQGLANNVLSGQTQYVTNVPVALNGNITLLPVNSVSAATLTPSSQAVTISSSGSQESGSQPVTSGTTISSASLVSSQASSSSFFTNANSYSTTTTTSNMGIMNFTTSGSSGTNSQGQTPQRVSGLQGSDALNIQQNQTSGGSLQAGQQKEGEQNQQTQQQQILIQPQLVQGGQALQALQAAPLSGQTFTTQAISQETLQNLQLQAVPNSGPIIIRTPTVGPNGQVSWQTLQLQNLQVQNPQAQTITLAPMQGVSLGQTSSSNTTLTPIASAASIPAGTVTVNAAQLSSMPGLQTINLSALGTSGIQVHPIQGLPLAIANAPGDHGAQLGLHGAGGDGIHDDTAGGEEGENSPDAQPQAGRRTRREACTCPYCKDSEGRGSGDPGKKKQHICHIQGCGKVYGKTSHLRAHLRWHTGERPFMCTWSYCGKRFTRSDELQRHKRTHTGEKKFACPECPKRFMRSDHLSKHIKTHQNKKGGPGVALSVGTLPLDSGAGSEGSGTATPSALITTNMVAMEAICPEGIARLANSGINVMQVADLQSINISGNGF
In short: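 Endpoint reflects endogenous Sp1 transcriptional activity, not an exogenous fusion protein: HepG2 cells with transfected cis-regulated reporters, 24 h dosing, RT-PCR/capillary electrophoresis mRNA read-out, DMSO-normalised bidirectional fit.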

[5] = ATG_SREBP_CIS: Attagene CIS-FACTORIAL HepG2 Assay for human Sterol Regulatory Element Binding (SREBP) (AID 2282962); details: HepG2 Attagene cis-factorial SREBP reporter, mRNA; actives raise or lower the signal
In short: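 In this cis-format assay, HepG2 liver cells express reporters controlled by promoter elements responsive to native transcription factors. Exposure lasts 24 h; reporter mRNA fluorescence from capillary electrophoresis gives the signal, fitted bidirectionally against DMSO.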

[6] = ATG_TA_CIS: Attagene CIS-FACTORIAL HepG2 Assay for human TA Basal Promoter (AID 2282964); details: HepG2 Attagene CIS-factorial TA basal promoter reporter; actives raise or lower the signal
In short: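 Fluorescence from labelled RT-PCR reporter fragments, separated by capillary electrophoresis, gives the signal. Cells: HepG2 transiently carrying multiple reporter units, 24 h chemical dosing. Gain or loss relative to DMSO.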

[7] = ATG_TCF_b_cat_CIS: Attagene CIS-FACTORIAL HepG2 Assay for human T-Cell-Factor with beta-catenin (TCF/b-cat) (AID 2282965); details: HepG2 TCF/beta-catenin cis-reporter transcription, actives raise or lower the signal
In short: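 HepG2, transient MRTU transfection, cis-element-driven reporters (endogenous TFs). 24 h compound exposure. Readout: reporter mRNA by RT-PCR + 6-FAM primer extension, HpaI digest, capillary electrophoresis. Gain/loss fit vs DMSO baseline.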

[8] = ATG_TAL_CIS: Attagene CIS-FACTORIAL HepG2 Assay for human TAL Basal Promoter (AID 2282966); details: HepG2 Attagene cis-factorial TAL promoter reporter; actives raise or lower the signal;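 note: background control endpoint measuring basal TAL promoter reporter mRNA not a specific factor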
In short: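 Transiently transfected HepG2 (cis-regulated reporter units), 24 h treatment, mRNA read by fluorescent CE after RT-PCR; bidirectional fit, DMSO baseline.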

[9] = ATG_VDRE_CIS: Attagene CIS-FACTORIAL HepG2 Assay for human Vitamin D Receptor Element (VDRE) (AID 2282968); details: HepG2 VDRE cis-reporter transcription, actives raise or lower the signal
In short: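 Compounds were applied for 24 h to HepG2 cells transfected with promoter-regulated reporter units. Total RNA was reverse-transcribed, and reporter amplicons were fluorescently labelled and sized by capillary electrophoresis.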

[10] = molecular target: Steroid hormone receptor ERR1 (Homo sapiens) (UniProt P11474); experiment: ATG_ERRa_TRANS: Attagene TRANS-FACTORIAL HepG2 Assay for human Estrogen-Related Receptor alpha (ERRa) (AID 2282971; active = hit-call score of the fitted dose curve at least 0.9, where 1 is the maximum); details: HepG2 Attagene TRANS reporter, ERRa transactivation
Steroid hormone receptor ERR1 (Homo sapiens), sequence (P11474 whole entry, looked up, the tested form may be a part): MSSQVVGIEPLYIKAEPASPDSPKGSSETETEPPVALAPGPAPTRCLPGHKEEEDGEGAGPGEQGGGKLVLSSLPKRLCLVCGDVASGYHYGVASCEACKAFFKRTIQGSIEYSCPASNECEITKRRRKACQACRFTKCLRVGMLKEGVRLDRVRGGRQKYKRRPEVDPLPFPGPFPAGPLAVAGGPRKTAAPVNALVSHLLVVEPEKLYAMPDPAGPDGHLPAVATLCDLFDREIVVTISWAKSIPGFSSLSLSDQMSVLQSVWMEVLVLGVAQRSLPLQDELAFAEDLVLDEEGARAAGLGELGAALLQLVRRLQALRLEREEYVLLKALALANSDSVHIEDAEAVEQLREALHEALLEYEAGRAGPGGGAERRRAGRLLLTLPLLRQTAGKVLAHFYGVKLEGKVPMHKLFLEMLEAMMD
In short: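 HepG2 cells transiently transfected with multiplexed GAL4-UAS reporter units reading chimeric ERRa-Gal4 activity; 24 h compound exposure. Reporter mRNA measured by RT-PCR, 6-FAM labelling, HpaI digest and capillary electrophoresis; gain of signal fitted versus DMSO baseline.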

[11] = molecular target: X-box-binding protein 1 (Homo sapiens) (UniProt P17861); experiment: ATG_Xbp1_CIS: Attagene CIS-FACTORIAL HepG2 Assay for human X-box Binding Protein 1 (XBP1) (AID 2282972); details: HepG2 XBP1 cis-element reporter, Attagene multiplex; actives raise or lower the signal
X-box-binding protein 1 (Homo sapiens), sequence (P17861 whole entry, looked up): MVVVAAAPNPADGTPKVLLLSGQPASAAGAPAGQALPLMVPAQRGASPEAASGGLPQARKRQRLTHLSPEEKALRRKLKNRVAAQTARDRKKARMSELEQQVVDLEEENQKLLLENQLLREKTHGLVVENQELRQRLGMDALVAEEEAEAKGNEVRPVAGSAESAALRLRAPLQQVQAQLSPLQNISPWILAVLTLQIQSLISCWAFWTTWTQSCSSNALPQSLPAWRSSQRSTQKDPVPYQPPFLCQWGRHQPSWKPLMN
In short: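 Changes in reporter transcript abundance, read by RT-PCR and capillary electrophoresis, reflect endogenous transcription factor activity. Transfected HepG2 cells received compound for 24 hours; DMSO defined baseline for bidirectional analysis.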

[12] = ATG_M_19_TRANS: Attagene TRANS-FACTORIAL HepG2 Assay for M19 Transcription Factor (Internal Marker) (AID 2282974; active = hit-call score of the fitted dose curve at least 0.9, where 1 is the maximum); details: HepG2 Attagene TRANS-FACTORIAL M19 internal marker reporter
In short: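 Using RT-PCR and capillary electrophoresis, reporter mRNA from transiently transfected human HepG2 cells was quantified following 24 h exposure; activity was fitted in the positive direction against DMSO.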

[13] = ATG_GAL4_TRANS: Attagene TRANS-FACTORIAL HepG2 Assay for GAL4 (Internal Marker) (AID 2282976; active = hit-call score of the fitted dose curve at least 0.9, where 1 is the maximum); details: HepG2 Attagene TRANS GAL4 internal marker reporter
In short: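 HepG2 cells transiently transfected with multiplexed GAL4-UAS reporter constructs were dosed for 24 h. Reporter mRNA was measured by RT-PCR, 6-FAM primer extension, HpaI digestion and capillary electrophoresis, and gain of signal was fitted relative to DMSO.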

[14] = molecular target: Estrogen-related receptor gamma (Homo sapiens) (UniProt P62508); experiment: ATG_ERRg_TRANS: Attagene TRANS-FACTORIAL HepG2 Assay for human Estrogen-Related Receptor gamma (ERRg) (AID 2282977; active = hit-call score of the fitted dose curve at least 0.9, where 1 is the maximum;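 note: hits increase reporter signal over DMSO so potencies reflect activators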); details: HepG2 Attagene TRANS reporter, ERRg transactivation
Estrogen-related receptor gamma (Homo sapiens), sequence (P62508 whole entry, looked up, the tested form may be a part): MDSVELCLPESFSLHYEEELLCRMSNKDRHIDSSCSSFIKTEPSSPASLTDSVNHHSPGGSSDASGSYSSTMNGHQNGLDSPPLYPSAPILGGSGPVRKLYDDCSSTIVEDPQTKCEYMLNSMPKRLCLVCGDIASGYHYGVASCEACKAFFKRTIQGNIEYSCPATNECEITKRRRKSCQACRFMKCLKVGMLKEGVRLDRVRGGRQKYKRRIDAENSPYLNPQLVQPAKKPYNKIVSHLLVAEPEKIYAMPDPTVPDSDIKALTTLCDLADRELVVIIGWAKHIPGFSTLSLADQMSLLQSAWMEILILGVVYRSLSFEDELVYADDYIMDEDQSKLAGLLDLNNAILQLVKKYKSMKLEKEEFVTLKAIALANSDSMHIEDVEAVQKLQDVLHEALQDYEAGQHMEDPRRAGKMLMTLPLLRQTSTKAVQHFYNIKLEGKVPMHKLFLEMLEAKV
In short: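 Exogenous NR-Gal4 chimera activity measured as reporter transcript induction after 24 h in transiently transfected HepG2 cells. RNA reverse-transcribed, PCR-amplified, 6-FAM-labelled and resolved by capillary electrophoresis; increase over DMSO baseline.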

[15] = ATG_PPRE_CIS: Attagene CIS-FACTORIAL HepG2 Assay for human Peroxisome Proliferator-activated Response Element (PPRE) (AID 2282958); details: HepG2 PPRE cis-element reporter, Attagene transcription factor profiling; actives raise or lower the signal
In short: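 Measured endpoint: PPRE-controlled reporter mRNA, detected by RT-PCR and capillary electrophoresis fluorescence, from transiently transfected HepG2 cells 24 h after dosing. Curves fitted in both directions using DMSO baseline.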

[16] = molecular target: Signal transducer and activator of transcription 3 (Homo sapiens) (UniProt P40763); experiment: ATG_STAT3_CIS: Attagene CIS-FACTORIAL HepG2 Assay for human Signal Transducer and Activator of Transcription 3 (STAT3) (AID 2282963); details: HepG2, Attagene cis-factorial STAT3 reporter transcription; actives raise or lower the signal
Signal transducer and activator of transcription 3 (Homo sapiens), sequence (P40763 whole entry, looked up, the tested form may be a part): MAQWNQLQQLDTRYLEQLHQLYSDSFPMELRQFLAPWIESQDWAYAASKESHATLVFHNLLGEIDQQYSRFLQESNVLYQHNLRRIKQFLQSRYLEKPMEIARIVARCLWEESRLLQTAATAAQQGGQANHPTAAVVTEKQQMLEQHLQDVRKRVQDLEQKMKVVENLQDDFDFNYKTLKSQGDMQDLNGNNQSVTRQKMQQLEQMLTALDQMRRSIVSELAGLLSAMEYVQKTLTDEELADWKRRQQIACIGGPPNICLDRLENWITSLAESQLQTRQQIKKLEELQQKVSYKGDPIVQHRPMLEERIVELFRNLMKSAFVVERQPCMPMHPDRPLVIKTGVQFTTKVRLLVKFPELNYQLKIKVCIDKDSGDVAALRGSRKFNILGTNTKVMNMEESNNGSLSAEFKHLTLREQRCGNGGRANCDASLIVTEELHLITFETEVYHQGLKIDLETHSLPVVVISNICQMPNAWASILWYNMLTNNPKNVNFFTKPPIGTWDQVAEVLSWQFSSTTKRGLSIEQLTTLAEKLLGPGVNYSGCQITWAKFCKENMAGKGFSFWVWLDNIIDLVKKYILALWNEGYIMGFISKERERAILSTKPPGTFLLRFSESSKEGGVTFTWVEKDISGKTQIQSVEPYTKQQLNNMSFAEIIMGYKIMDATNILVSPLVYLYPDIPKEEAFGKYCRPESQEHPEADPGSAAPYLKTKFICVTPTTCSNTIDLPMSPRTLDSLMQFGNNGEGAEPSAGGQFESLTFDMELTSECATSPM
In short: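 Fluorescence intensity of 6-FAM-labelled reporter fragments, separated by capillary electrophoresis after RT-PCR, gave the signal. Cells were HepG2 transfected with cis-element reporter units and treated 24 h; fitting was bidirectional relative to DMSO.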

[17] = ATG_TGFb_CIS: Attagene CIS-FACTORIAL HepG2 Assay for human Transforming Growth Factor (TGF) (AID 2282967); details: HepG2 Attagene CIS TGFb reporter, mRNA transcription; actives raise or lower the signal
In short: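 Bidirectional fitting relative to DMSO gave the endpoint. Underlying data: reporter mRNA from HepG2 cells carrying transiently transfected cis-regulated reporter constructs, harvested 24 h after dosing and analyzed by RT-PCR and capillary electrophoresis.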

[18] = molecular target: Nuclear receptor subfamily 1 group I member 3 (Homo sapiens) (UniProt Q14994); experiment: ATG_CAR_TRANS: Attagene TRANS-FACTORIAL HepG2 Assay for human Constitutive Androstane Receptor (CAR) (AID 2282969; active = hit-call score of the fitted dose curve at least 0.9, where 1 is the maximum;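 note: activators raise reporter mRNA above DMSO so AC50 marks induction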); details: HepG2 Attagene TRANS-FACTORIAL CAR reporter
Nuclear receptor subfamily 1 group I member 3 (Homo sapiens), sequence (Q14994 whole entry, looked up, the tested form may be a part): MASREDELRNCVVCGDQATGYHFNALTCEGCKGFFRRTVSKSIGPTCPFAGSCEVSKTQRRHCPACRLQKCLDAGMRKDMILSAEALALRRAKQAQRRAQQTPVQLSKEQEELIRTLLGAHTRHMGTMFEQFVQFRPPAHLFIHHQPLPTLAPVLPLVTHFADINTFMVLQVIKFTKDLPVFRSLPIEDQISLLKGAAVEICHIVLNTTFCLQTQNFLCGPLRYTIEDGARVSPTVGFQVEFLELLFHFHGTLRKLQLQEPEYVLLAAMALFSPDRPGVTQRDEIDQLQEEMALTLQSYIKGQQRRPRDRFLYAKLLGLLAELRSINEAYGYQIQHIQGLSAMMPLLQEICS
In short: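 Transiently transfected HepG2, multiplex TRANS reporters (CAR-Gal4 chimera driving GAL4-UAS reporter). 24 h dosing. Readout: reporter transcript by RT-PCR + capillary electrophoresis, fluorescence intensity; positive direction vs DMSO.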

[19] = molecular target: Estrogen receptor (Homo sapiens) (UniProt P03372); experiment: ATG_ERa_TRANS: Attagene TRANS-FACTORIAL HepG2 Assay for human Estrogen Receptor alpha (ERa) (AID 2282970; active = hit-call score of the fitted dose curve at least 0.9, where 1 is the maximum); details: HepG2 Attagene TRANS ERa GAL4 reporter, mRNA
Estrogen receptor (Homo sapiens), sequence (P03372 whole entry, looked up, the tested form may be a part): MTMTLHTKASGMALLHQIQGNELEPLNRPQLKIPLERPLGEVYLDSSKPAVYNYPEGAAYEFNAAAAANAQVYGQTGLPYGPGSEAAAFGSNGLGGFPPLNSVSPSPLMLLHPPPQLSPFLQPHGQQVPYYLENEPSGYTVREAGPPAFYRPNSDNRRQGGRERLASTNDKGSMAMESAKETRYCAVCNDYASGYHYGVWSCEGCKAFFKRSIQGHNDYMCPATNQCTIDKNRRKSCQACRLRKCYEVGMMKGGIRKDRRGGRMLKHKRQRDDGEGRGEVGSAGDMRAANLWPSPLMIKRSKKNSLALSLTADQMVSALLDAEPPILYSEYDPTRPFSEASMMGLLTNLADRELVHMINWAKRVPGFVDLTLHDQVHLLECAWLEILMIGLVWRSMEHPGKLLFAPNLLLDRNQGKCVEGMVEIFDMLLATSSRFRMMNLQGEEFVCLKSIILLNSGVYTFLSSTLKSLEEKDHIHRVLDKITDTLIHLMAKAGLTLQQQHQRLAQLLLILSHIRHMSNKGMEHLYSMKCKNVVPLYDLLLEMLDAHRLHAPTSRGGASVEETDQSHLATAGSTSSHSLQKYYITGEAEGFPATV
In short: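 One of 30 multiplexed endpoints from a HepG2 TRANS system, this one reports ERa-Gal4-driven reporter mRNA. Transcripts were quantified 24 hours post-dosing by fluorescent RT-PCR and capillary electrophoresis, with activity scored as induction over DMSO.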

Measured: AC50

C=CC(C)(C)C
inactive: [1] | [2] | [3] | [4] | [5] | [6] | [7] | [8] | [9] | [10] | [11] | [12] | [13] | [14]

CC(C)(C)C(=O)CCc1ccc(Cl)cc1
inactive: [15] | [2] | [3] | [4] | [5] | [16] | [6] | [7] | [8] | [17] | [18] | [10] | [11]
active: [1] 9.79 µM | [9] 41.2 µM | [19] 17.7 µM

OC1OCCOC1O (configuration not stated)
inactive: [1] | [2] | [3] | [4] | [5] | [16] | [6] | [7] | [8] | [9] | [18] | [19] | [11] | [13]

C=CC(=O)OCCOC1C2CCC1C1CC=CC12 (configuration not stated)
inactive: [1] | [15] | [2] | [4] | [5] | [16] | [6] | [7] | [8] | [17] | [9] | [11] | [12] | [13]

OC1CCCCCCCCCCC1
inactive: [15] | [2] | [3] | [4] | [5] | [16] | [6] | [7] | [8] | [11]
active: [1] 4.47 µM | [19] 10.6 µM

O=C(c1ccccc1)c1ccc(O)c(O)c1O
inactive: [15] | [2] | [3] | [4] | [5] | [16] | [6] | [7] | [8] | [17] | [9] | [10] | [11] | [13] | [14]
active: [1] 26.9 µM | [19] 27.3 µM

c1c[nH]cn1
active: [1] 63.8 µM
inactive: [2] | [3] | [4] | [5] | [16] | [6] | [7] | [8] | [17] | [9] | [11] | [12] | [13]

O=C(O)CC(C(=O)O)C(CC(=O)O)C(=O)O (configuration not stated)
inactive: [1] | [15] | [3] | [4] | [5] | [16] | [6] | [8] | [17] | [9] | [11] | [12]

CC1(C)[C@H]2CC[C@]1(C)C(=O)C2
inactive: [1] | [2] | [4] | [5] | [16] | [6] | [7] | [8] | [17] | [9] | [10] | [11] | [13] | [14]
